Common to all, as to experiment: Cytotoxic Profiling of Annotated Libraries Using Quantitative High-Throughput Screening (AID 1296008); further: nearly all actives have a fitted effect of over 60% in size
Holding throughout (settings): Five cell lines viability, CellTiter-Glo ATP luminescence, 48-72 h; max response: hits give low values

The test system of one assay is CRL-7250. The method, boiled down: (§1)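 Cells exposed to compounds for 48 or 72 hr at 37 degrees Celsius. Viability read as ATP-coupled luminescence with CellTiter-Glo after 10 min at room temperature.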
The next assay concerns HEK293. In outline: as §1
The next assay concerns HaCat. The method, boiled down: as §1
Another assay relates to KB-3-1. In outline: as §1
A further assay relates to NIH3T3. The method, boiled down:
as §1

Structures are written as SMILES. Records with an inconclusive call do not appear. Unmarked numbers belong to inactive results. Activity calls are given as the source filed them. The call rests on the fitted dose curve; in most records, active means well fitted inhibition curve with a large enough effect; inconclusive means small, poorly fitted or top-dose-only effect; inactive means flat fitted curve, though single readings scatter.
On the % scale 0 is the no-effect control and ±100 the full control effect; potency means the concentration at half of the fitted maximal effect.

`CC1(C)CC[C@]2(CO[C@@H]3O[C@H](CO)[C@@H](O)[C@H](O)[C@H]3O)[C@@H](O)C[C@]3(C)C(=CCC4[C@@]5(C)CC[C@H](O[C@@H]6O[C@H](CO[C@@H]7O[C@H](CO[C@@H]8OC[C@@H](O)[C@H](O)[C@H]8O)[C@@H](O)[C@H](O)[C@H]7O)[C@@H](O)[C@H](O)[C@H]6O)C(C)(C)C5CC[C@]43C)[C@@H]2C1` (stereo not given in full): the max response in the assay on CRL-7250 was -5.37%; in the assay with HEK293, -6.51%; in the assay with HaCat it was -32.8%; in the assay on KB-3-1 it was -2.27%; in the assay on NIH3T3 it was -21.6%.

As to `CC(=O)N[C@@H](CCCCN)C(=O)N(C)[C@@H](CC(C)C)C(=O)N[C@H](C(=O)N(C)[C@@H](Cc1ccccc1)C(=O)N[C@H](Cc1ccccc1)C(N)=O)C(C)C`, the outcome with CRL-7250 and in the assay on KB-3-1 was inactive. For the same compound, the max response in the assay on HEK293 was -3.34%; in the assay with HaCat, -11.8%; in the assay with NIH3T3 it was -4.99%.

On to `C=C[C@@H]1[C@H](O[C@@H]2O[C@H](CO)[C@@H](O)[C@H](O)[C@H]2O)OC=C(C(=O)O)[C@H]1CCOC(=O)/C=C/c1ccc(O)c(O)c1`, for which the max response is 1.95% in the assay on CRL-7250, 4.3% in the assay on HEK293, -20.8% in the assay with HaCat and 0.24% with NIH3T3. Further, in the assay with KB-3-1, the compound was classed as inactive.

On to `CC(C)C(N)C(=O)OCCOCn1cnc2c(=O)[nH]c(N)nc21` (stereo not given), for which the max response in the assay on CRL-7250 is 2.37%; with HEK293, 1.16%; in the assay with HaCat, -13.5%; in the assay with KB-3-1, -4.91%; with NIH3T3 it was 1.39%.

As to `CS(=O)(=O)N1CCC(NC(=O)c2[nH]ncc2NC(=O)c2c(Cl)cccc2Cl)CC1`, the Potency in the assay on CRL-7250 was 3.26 µM (active); with HEK293, 1.16 µM (active); in the assay with HaCat, 4.61 µM (active); with KB-3-1 it was 0.82 µM (active); in the assay on NIH3T3, 2.59 µM (active).

In the case of `COc1cc2c(cc1OC)[C@@H]1[C@H](O)[C@@H](OC)C=C3CCN(C2)[C@H]31`, the Potency with CRL-7250 was 12.8 µM (active); in the assay with HEK293, 4.53 µM (active); with KB-3-1, 7.18 µM (active); in the assay on NIH3T3 it was 3.6 µM (active). Moreover, in the assay with HaCat, the max response is -24.8%.

Regarding `CN[C@H](CC(C)C)C(=O)N[C@H]1C(=O)N[C@@H](CC(N)=O)C(=O)N[C@H]2C(=O)N[C@H]3C(=O)N[C@H](C(=O)N[C@H](C(=O)O)c4cc(O)cc(O)c4-c4cc3ccc4O)[C@H](O[C@H]3C[C@](C)(N)[C@@H](O)[C@H](C)O3)c3ccc(c(Cl)c3)Oc3cc2cc(c3O[C@@H]2O[C@H](CO)[C@@H](O)[C@H](O)[C@H]2O[C@H]2C[C@](C)(NCc3ccc(-c4ccc(Cl)cc4)cc3)[C@@H](O)[C@H](C)O2)Oc2ccc(cc2Cl)[C@H]1O`, the max response was 0.406% in the assay on CRL-7250, -5.83% in the assay with HEK293, -0.936% in the assay with HaCat and 1.69% in the assay with NIH3T3. For the same compound, the call with KB-3-1 was inactive.

`C/C(=C\C=C\C(C)C1CCC2(C)C3CCC4C(C)(C)C(=O)CCC45CC35CCC12C)C(=O)O` (stereo not given): the max response in the assay with CRL-7250 is -5.15%; in the assay on HEK293, -1.63%; in the assay on HaCat, -16.2%; in the assay with KB-3-1 it was -3.21%; with NIH3T3, -13.8%.

`O=C1OCC(c2ccccc2)=C1Cc1ccccc1`: the max response was -11.2% with CRL-7250; 0.652% in the assay on HEK293; -5.17% with HaCat; -0.0133% in the assay with KB-3-1; -8.21% in the assay on NIH3T3.

For the compound `COc1ccc(/C=C/C(=O)O[C@H]2[C@H](O[C@H]3[C@@H]4C=CO[C@@H](O[C@@H]5O[C@H](CO)[C@@H](O)[C@H](O)[C@H]5O)[C@@H]4[C@@]4(CO)O[C@@H]34)O[C@@H](C)[C@H](O)[C@H]2OC(C)=O)cc1`, the max response in the assay with CRL-7250 was 3.12%; with HEK293 it was -1.88%; with HaCat, 2.92%; in the assay on KB-3-1, 4.98%; with NIH3T3, -16.4%.

Turning to `Cc1cc(NC(=O)Nc2ccc(F)c(F)c2)n(-c2ccccc2)n1`, the max response was 4.98% in the assay with CRL-7250, -2.17% in the assay with HEK293, 4.72% in the assay on KB-3-1 and -11% in the assay with NIH3T3. Besides, the compound was classed as inactive with HaCat.

Regarding `N[C@H]1Cc2ccccc2N(O)C1=O`, the max response with CRL-7250 was -6.2%; in the assay with HaCat it was -0.256%; in the assay with KB-3-1 it was -13.7%; in the assay on NIH3T3, -9.2%. In addition, the Potency in the assay on HEK293 was 25.9 µM (active).

As to `O=S(=O)(c1ccc(S(=O)(=O)n2cnc3ccccc32)cc1)N1CCCCCC1`, the max response in the assay with CRL-7250 is -2.18%; with HEK293, -10.3%; with HaCat, -9.6%; with KB-3-1, 6.01%; in the assay on NIH3T3, -4.79%.

Take `COc1cc(O)cc(C)c1C(=O)O[C@H]1[C@@H](OC(C)=O)[C@H](n2ccc(=O)[nH]c2=O)O[C@@H]1CO`: the result in the assay on CRL-7250 was inactive. For the same compound, the max response in the assay with HEK293 was 4.85%; in the assay with HaCat it was -17.4%; in the assay with KB-3-1 it was 7.29%; in the assay on NIH3T3, 0.716%.

As for `CC1CCC2C(C)(C)[C@@H](O)CC[C@]2(C)C12Cc1c(O)cc3c(c1O2)CN(C(CCC(=O)O)C(=O)O)C3=O` (stereo not given in full), the max response in the assay with CRL-7250 was -1.01%; in the assay on HEK293, -4.16%; in the assay with HaCat, 3.85%; in the assay on NIH3T3, -1.29%. The call in the assay on KB-3-1 was inactive.

Values taken from PubChem BioAssay (NCATS).
